Test results taken from PubChem BioAssay (NCI).
The panel holds about 83,000 compounds, 20% with a hit somewhere; the sample as a whole holds those more often.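 Negative percent growth values reflect cell death: -40 means 40% of the cells present at the start died, and -100 means all died.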 Active and inactive are the calls of the source. The calls were made as follows: active = growth percent below 10; inactive = the rest.

Tests used:
Assay in all cases: NCI-60 one-dose screen, 48 h (100 = growth as untreated, 0 = no growth, -100 = all killed)
Settings in all cases: 10 µM unless noted
HCT-15 colon = system: HCT-15 colon
HT29 colon = system: HT29 colon
SNB-75 CNS = system: SNB-75 CNS
SNB-19 CNS = system: SNB-19 CNS
U251 CNS = system: U251 CNS
PC-3 prostate = system: PC-3 prostate
SK-MEL-5 melanoma = system: SK-MEL-5 melanoma
UACC-62 melanoma = system: UACC-62 melanoma
LOX IMVI melanoma = system: LOX IMVI melanoma
SK-MEL-28 melanoma = system: SK-MEL-28 melanoma
SK-MEL-2 melanoma = system: SK-MEL-2 melanoma
EKVX NSCLC = system: EKVX NSCLC
SN12C renal = system: SN12C renal
UO-31 renal = system: UO-31 renal
TK-10 renal = system: TK-10 renal
ACHN renal = system: ACHN renal
CAKI-1 renal = system: CAKI-1 renal
A498 renal = system: A498 renal
CCRF-CEM leukemia = system: CCRF-CEM leukemia
MOLT-4 leukemia = system: MOLT-4 leukemia

Measured: growth

CN1CCN(C(=O)c2cc(-c3ccc4ncnc(N5CCc6cc(F)c(Cl)cc65)c4c3)cnc2N)CC1
active: HCT-15 colon 5.57% | SNB-75 CNS -35.3% | PC-3 prostate 1.89% | SK-MEL-5 melanoma -97.1% | UACC-62 melanoma -52.1% | LOX IMVI melanoma -41.4% | SK-MEL-28 melanoma -0.0571% | SK-MEL-2 melanoma -48% | EKVX NSCLC -10.2% | SN12C renal 9.07% | UO-31 renal 3.95% | TK-10 renal -14.2% | ACHN renal 5.3% | CAKI-1 renal -33.3% | A498 renal -69.2% | CCRF-CEM leukemia 7.93% | MOLT-4 leukemia 1.54%
inactive: HT29 colon 13.6% | SNB-19 CNS 13% | U251 CNS 15.4%

COc1ccc(OC)c(-c2cn3nc(-c4c[nH]c5ccc(Br)cc45)sc3n2)c1
inactive: HCT-15 colon 24.6% | HT29 colon 10% | SNB-75 CNS 45% | SNB-19 CNS 75.4% | U251 CNS 36.9% | PC-3 prostate 40.9% | SK-MEL-5 melanoma 75.3% | UACC-62 melanoma 50.1% | SK-MEL-28 melanoma 59.5% | SK-MEL-2 melanoma 86.3% | EKVX NSCLC 36.9% | SN12C renal 44.2% | UO-31 renal 45% | TK-10 renal 62% | ACHN renal 38.8% | CAKI-1 renal 29.7% | A498 renal 86.1% | CCRF-CEM leukemia 32.8% | MOLT-4 leukemia 48.8%
active: LOX IMVI melanoma -50.5%

Cn1ccnc1C(=O)/C=C/c1ccc(C(=O)Nc2ccc(F)cc2)cc1
inactive: SNB-75 CNS 33% | SNB-19 CNS 24.4% | PC-3 prostate 22.2% | UACC-62 melanoma 35.6% | SK-MEL-28 melanoma 60.9% | SK-MEL-2 melanoma 74.6% | EKVX NSCLC 26.6% | SN12C renal 14.3% | TK-10 renal 13.1% | CAKI-1 renal 28.9%
active: HCT-15 colon 0.589% | HT29 colon 9.78% | U251 CNS 1.92% | SK-MEL-5 melanoma 8.1% | LOX IMVI melanoma -59.7% | UO-31 renal -14.2% | ACHN renal -49.9% | A498 renal -9.36% | CCRF-CEM leukemia 2.27% | MOLT-4 leukemia 7.92%

CC1(C)CC[C@]2(C(=O)O)CC[C@]3(C)C(=CC[C@@H]4[C@@]5(C)C[C@@H](Cc6cn([C@@H]7O[C@H](CO)[C@@H](O)[C@H](O)[C@H]7O)nn6)[C@H](O)C(C)(C)[C@@H]5CC[C@]43C)[C@@H]2C1
inactive: HCT-15 colon 106% | HT29 colon 99.1% | SNB-75 CNS 92% | SNB-19 CNS 97% | U251 CNS 92% | PC-3 prostate 93.4% | SK-MEL-5 melanoma 100% | UACC-62 melanoma 93.2% | LOX IMVI melanoma 99.4% | SK-MEL-28 melanoma 103% | SK-MEL-2 melanoma 113% | EKVX NSCLC 99.4% | SN12C renal 99.7% | UO-31 renal 96.3% | TK-10 renal 93.6% | ACHN renal 100% | CAKI-1 renal 98.3% | A498 renal 98.8% | CCRF-CEM leukemia 96.4% | MOLT-4 leukemia 83.4%

N#Cc1c(N2CCOCC2)nc(=S)[nH]c1-c1ccccc1
inactive: HCT-15 colon 86.6% | HT29 colon 86.1% | SNB-75 CNS 15.1% | SNB-19 CNS 84.8% | U251 CNS 78.5% | PC-3 prostate 47% | SK-MEL-5 melanoma 63% | UACC-62 melanoma 43.6% | LOX IMVI melanoma 80% | SK-MEL-28 melanoma 79.6% | SK-MEL-2 melanoma 41.8% | EKVX NSCLC 56.8% | SN12C renal 73.7% | UO-31 renal 76.9% | TK-10 renal 57.6% | ACHN renal 73.9% | CAKI-1 renal 61.4% | A498 renal 13.7% | CCRF-CEM leukemia 62.3% | MOLT-4 leukemia 73.6%

O=C1Nc2ccc(F)cc2/C1=N/c1nnc(Sc2ccccc2)s1
inactive: HCT-15 colon 98.3% | HT29 colon 105% | SNB-75 CNS 80.2% | SNB-19 CNS 105% | U251 CNS 91.4% | PC-3 prostate 91.7% | SK-MEL-5 melanoma 86.7% | UACC-62 melanoma 88.8% | LOX IMVI melanoma 90.9% | SK-MEL-28 melanoma 116% | SK-MEL-2 melanoma 102% | EKVX NSCLC 101% | SN12C renal 95.4% | UO-31 renal 80.2% | TK-10 renal 111% | ACHN renal 82.2% | CAKI-1 renal 75.1% | A498 renal 79% | CCRF-CEM leukemia 47.7% | MOLT-4 leukemia 77.2%

CC1(C)OC(=O)C(=Cc2cccc(Br)c2)C(=O)O1
inactive: HCT-15 colon 108% | HT29 colon 92.9% | SNB-75 CNS 94.4% | SNB-19 CNS 105% | U251 CNS 92.9% | PC-3 prostate 89.5% | SK-MEL-5 melanoma 94.8% | UACC-62 melanoma 101% | LOX IMVI melanoma 101% | SK-MEL-28 melanoma 119% | SK-MEL-2 melanoma 103% | EKVX NSCLC 100% | SN12C renal 101% | UO-31 renal 92.9% | TK-10 renal 101% | ACHN renal 117% | CAKI-1 renal 100% | A498 renal 94.2% | CCRF-CEM leukemia 93.2% | MOLT-4 leukemia 89.9%
